Source: ChEMBL document CHEMBL3988442, “University of Dundee, Small-Polar-MMV Screening Library” (2021)
Among all 38,000 compounds or so, about 1,200 (3.2%) showed an effect of 50% or more. The median lay at about -58%. Only a selection was taken, and strong results are over-represented in it overall.

System: Plasmodium falciparum
Assay: Calibr Malaria Delayed Death Assay SOP
Format: functional, organism-based
Parameters: scale not given: in the data most compounds retested in dose-response had high values
Settings: concentration 4.99e-06 (unit not given; other assays of the set use mol/L)

SMILES	Percent Effect [%]
Cc1ncc(C(=O)N2CCCCC2c2nc3cc(F)ccc3[nH]2)c(O)n1 (centres undefined)	-22.18
Cc1cc(C)n(-c2cncc(NCCC(=O)NC(C)C)n2)n1	-25.6
COCC(=O)N1C[C@H](N(C)Cc2cncnc2)[C@H]2OCCC[C@H]21	-24
CCN(C)S(=O)(=O)NCC1CCN(Cc2ccccc2F)C1 (centres undefined)	42.63
CO[C@@H]1CCN(Cc2ccoc2)[C@@H]2CN(Cc3ccco3)C[C@@H]21.O=C(O)C(F)(F)F.O=C(O)C(F)(F)F	46.48
CCN1Cc2cc(F)ccc2N(C(=O)C2CCC2)CCC1=O	-44.87
CC(Cn1cccn1)NC(=O)N(C)Cc1ccsc1 (centres undefined)	-57.89
CS(=O)(=O)N1CCCC12CCN(Cc1ccoc1)CC2	-46.44
Cc1nc(C)n(C2CCCN(C(=O)CCCNc3ncccn3)C2)n1 (centres undefined)	-99.16
CCN1CC2(CC1=O)CN(C(=O)c1ccoc1)CCN(C(=O)N(C)C)C2 (centres undefined)	-39.9
CN(CC(N)=O)Cc1cc(Cl)cc2cccnc12	-110.1
O=C(O)C(F)(F)F.O=C(O)C(F)(F)F.O=C(O)CN1CCC(F)(F)C2(CCN(c3ccccn3)C2)C1 (centres undefined)	-82.81
O=C(c1cnn[nH]1)N(CCCO)Cc1cccnc1	-126.7
OCCCN1CCc2[nH]nc(C(c3ccccc3)c3ccccc3)c2C1	71.73
O=C(NCc1ccco1)[C@H]1CC[C@@H]2[C@@H](CCN2Cc2cccnc2)O1.O=C(O)C(F)(F)F.O=C(O)C(F)(F)F	-37.9
CC(C)Cc1cc(NC(=O)c2cc(Cl)c[nH]2)n(C)n1	10.73
O=S(=O)(c1ccccc1Cl)N1CCC2(CC1)OCCS2	-115.5
c1ccc(-c2nc(CNC3CCc4ncnn4C3)no2)cc1 (centres undefined)	-138.7
CN(C)C(C(=O)N1CC(Oc2ccccc2F)C1)c1ccc(F)cc1 (centres undefined)	62.88
COc1ccc(C2OC(COc3ccc(C)cc3)=NN2C(C)=O)cc1 (centres undefined)	-155.6
CC(=O)N1CCN2C[C@H](CO)[C@@H](c3ccccc3)[C@H]2C1	-67.98
O=C1CCNc2ccc(F)cc2CN1Cc1ccccc1	-35.83

SMILES	Percent Effect [%]
CCCn1nnc(NCc2ccc(-c3ccc(Br)cc3)o2)n1	-170.9
CC(C)C(NC(=O)NCCNc1ncccn1)c1cccs1 (centres undefined)	-40.63
c1cnc(N2CCCC3(CCN(Cc4ccsc4)C3)C2)nc1 (centres undefined)	66.41
O=C(c1ccccn1)N1CCN(c2cnnc(N3CCCC3)c2)CC1	-112.9
CNc1cc(C)nc(-c2cc(NC)nc3[nH]ccc23)n1	49.01
c1cc(-c2cn3nccc3nc2C2CCCCC2)nc(N2CCCC2)n1	-1.044
Cc1ccc(CN(CCN(C)C)C(=O)Nc2ccc(C)c(C#N)c2)s1	40.03
CC1CCN(CC(O)Cn2cnc3ccc(Cl)cc3c2=O)CC1 (centres undefined)	28.19
CC(NC1(CNC(=O)OC(C)(C)C)CCOCC1)c1ccccc1 (centres undefined)	-63.28
CCCC(NC(=O)c1ccc(C)cc1C)c1nnn[nH]1 (centres undefined)	-70.8
CN1CCN(c2ccccc2CNC(=O)Cc2cccc(F)c2)CC1	77.21
Cl.Cl.c1ccc2c(c1)C(NC1CCCC1)CC21CCNCC1 (centres undefined)	74.54
Cc1ccc(CN2CCC3(CC2)C(=O)NCCN3CC2CC2)o1	-112.7
O=C(Cc1cccc(F)c1)NC1CCCc2cn[nH]c21 (centres undefined)	-5.228
Cc1cc(NC(=O)NCC2(O)CCCC2)ccn1	-130.9
O=C(CC1CCCC1)N1C[C@@H]2CCN(c3cccnc3)C[C@@H]2C1.O=C(O)C(F)(F)F	-61.89
Cc1ccc(C)c(OC2CCN(C(=O)NCC(=O)N3CCCC3)CC2)c1	-83.87
CC(=O)NC[C@@H]1C=C(C)[C@H](CC(=O)NCCN(C)C)C[C@H]1C(C)C	-26.76
Cc1noc(C)c1CN1C[C@@H]2CC(F)(F)C[C@@H]2C1.O=C(O)C(F)(F)F	-65.49
O=C(CC1NC(N2CCc3ccccc32)=NC1=O)Nc1ccccc1 (centres undefined)	-56.07
COC1CN(C(=O)NCC(N)=O)CCC(=O)N(C)c2ccccc21 (centres undefined)	-44.55
CNC1CCN(C2CCN(c3ccc(-c4ccco4)cc3)CC2)CC1	85.81

SMILES	Percent Effect [%]
CN(Cc1cccnc1)[C@@H]1CN(Cc2ccccn2)[C@@H]2CCCO[C@H]12	50.75
CCN1CC2(CCC1=O)CCN(Cc1cscn1)CC2	-71.85
Cn1ccnc1CN1CCCC(CCc2ccc(F)c(F)c2)C1 (centres undefined)	73.33
Cc1ncncc1C(=O)N1CCOC(c2nc(C(C)C)n[nH]2)C1 (centres undefined)	-146.2
Cc1nc(CCN)cc(N2CCOc3ccc(Cl)cc3C2)n1	34.3
CC(=O)c1ccc(NC(=O)C(NC(=O)Nc2ccccc2)C(C)C)cc1 (centres undefined)	-29.84
COc1ccc(C(=O)C2CCCN(Cc3cccc(F)c3)C2)c(OC)c1 (centres undefined)	22.79
CN(C)C(=O)CN1CCO[C@H]2CN(Cc3cccc(F)c3)C[C@H]21	-27.48
O=C(O)CN1CCC(c2ccccc2)C1 (centres undefined)	-52.87
Cc1cscc1-c1nc(C2CCOC2)no1 (centres undefined)	-27.07
CN(C)CCN1CCO[C@H]2CN(Cc3ccccn3)C[C@H]21.O=C(O)C(F)(F)F.O=C(O)C(F)(F)F.O=C(O)C(F)(F)F.O=C(O)C(F)(F)F	8.318
CC(=O)N1CCN(C(=O)Cn2ccc3c(Cl)cccc32)CC1	-40.91
O=C(C1CC=CC1)N1C[C@H]2CN(Cc3ccncc3)C(=O)[C@H]2C1.O=C(O)C(F)(F)F	-118.6
Cc1nc(-c2cccc(C(=O)O)c2)cc(C2CCCN(C(C)C)C2)n1 (centres undefined)	-116.2
CC1CN(C(=O)NCCc2nc(C(C)C)no2)CCO1 (centres undefined)	-93.77
Cc1nc(CC2CCN(C(=O)C(c3ccccc3C)N(C)C)CC2)no1 (centres undefined)	-27.12
CC(C)(C)c1nc(CN2CCOC(Cn3cncn3)C2)cs1 (centres undefined)	-89.29
CN(C)[C@@H]1CCN(c2ncccn2)[C@H]1Cc1ccccc1	77.2
CC(C)Oc1cccc(CN2CCC(C(C)N3CCOCC3)CC2)c1 (centres undefined)	55.35
CCn1ncc(Cl)c1CN(C)C(=O)CCn1ncc(Br)c1C	-15.28
OC1COCCN(Cc2cc(-c3ccccc3OC(F)(F)F)no2)C1 (centres undefined)	-13.03
O=C(C1CCOC1)N1CCC2(CCN(Cc3nccs3)C2)CC1 (centres undefined)	-29.96

SMILES	Percent Effect [%]
NC(=O)c1cccnc1N1C[C@@H]2CC[C@H](C1)N(Cc1ccccn1)C2=O	-36.76
COc1cc(CNC(C)c2ccc(F)c(F)c2)cc2c1OCCO2.O=C(O)C(=O)O (centres undefined)	-10.9
Cc1ccc(-n2cnnn2)cc1NCC(=O)Nc1ccccc1Cl	78.71
Cc1c(C)n(CC(O)CN2CCC(O)CC2)c2c(Cl)cccc12 (centres undefined)	43.5
COc1ccccc1CN1CC(O)CN(C(=O)OCC(C)C)CC1=O (centres undefined)	-17.94
CC(CNC(=O)c1cc(C2CC2)nc2c1cnn2C)Cn1cccn1 (centres undefined)	-106.1
CC(C)C(=O)N1CCCC2(CCCN2Cc2cccnc2)C1 (centres undefined)	-19.91
Fc1ccccc1Sc1ccccc1CNC1=NCCN1.I	76.79
OC1(CN2CCc3nnc(Cc4cccnc4)n3CC2)CCCNC1 (centres undefined)	-87.58
COCc1nnc(NC(=O)CN2C(=O)c3ccccc3NC2C(C)C)s1 (centres undefined)	-66.52
CC(C)C(=O)NCC(=O)N(C)C1CCCN(C2Cc3ccccc3C2)C1 (centres undefined)	-100.1
CC(C)Oc1ccc(C(=O)N2CCCC2c2cnn(C)c2)cn1 (centres undefined)	-40.89
Cc1nccn1-c1cccc(C2CCCN(C3CCCC3)C2)n1 (centres undefined)	-3.48
COc1ccc(CNC(C)Cn2cccn2)c(OC)c1OC.Cl (centres undefined)	-41.68
O=S(=O)(NCCCN1CCCC1)c1cc(F)cc(F)c1	66.12
CC(C)c1nc(C2CCCN(C(=O)CCn3ccccc3=O)C2)no1 (centres undefined)	-110.1
COCCC(=O)Nc1nc2c(OC)cc(F)cc2s1	-96.38
COc1cccc(CSc2nnc(C)n2CC(N)=O)c1	-57.97
CO[C@@H]1CCN(Cc2c(C)noc2C)[C@@H]2CN(Cc3ccco3)C[C@@H]21.O=C(O)C(F)(F)F.O=C(O)C(F)(F)F	39.75
CC(C)n1c2ccccc2c2c1cc(C(=O)O)n2C(=O)N(C)C	-103.4
Cc1nc(NC2CCS(=O)(=O)CC2)cc(C2CCCNC2)n1 (centres undefined)	-36.14
COc1ccccc1N1CCC(N2CCOCC(CO)C2)CC1 (centres undefined)	27.34

SMILES	Percent Effect [%]
Cc1nn(C)c(C)c1CCC(=O)OCC(=O)N1CCc2sccc2C1	-33.28
CN1CCN(Cc2ccccc2CNC(=O)c2cc(Br)ccc2F)CC1	76.59
c1ccc(-c2nnc([C@H]3CCN(C4CCOCC4)C3)o2)cc1	-0.6483
O=S(=O)(NCCN1CC=CC1)c1cncc(Cl)c1	-138.1
CCOCC1CN(C(=O)c2cnccn2)Cc2cnn(CC3CC3)c21.O=C(O)C(F)(F)F (centres undefined)	-137.9
COc1cc(CNCC(O)c2ccc(C)cc2)cc2c1OCCO2.Cl (centres undefined)	46.91
Cc1ccc(S(=O)(=O)N2CCC(S(C)(=O)=O)CC2)cc1C	-5.803
O=C(CCNS(=O)(=O)c1ccc(F)cc1)NCc1ccoc1	-96.77
NC1(C(=O)NCC2CCCN(Cc3ccccc3F)C2)CCCC1 (centres undefined)	85.42
Cc1ccsc1CNCCCOc1ccccn1	53.78
COc1ccc(C(C)N2CCC(CO)CC2)cc1Cl (centres undefined)	-19.12
Cc1ccc(CN(C)C(=O)CCNS(=O)(=O)c2cccnc2)cc1	36.55
COc1cc(CN2CCCC2)ccc1OC12CCCN(CC1)C2 (centres undefined)	-168.7
Oc1ccc(Cl)cc1CNCc1cccc(C(F)(F)F)c1	88.68
CN1CCC2(CC1)C(=O)N(c1cccnc1)c1ccc(F)cc12.Cl	58.26
Cc1cc(C2CCCN(CC(=O)N3CCc4ccccc43)C2)n[nH]1 (centres undefined)	-86.51
CSCC(=O)N1CCOC(c2nc(C(C)C)n[nH]2)C1 (centres undefined)	-97.79
CCn1nnc2c1C(COCCN(C)C)CN(Cc1ccco1)C2.O=C(O)C(F)(F)F.O=C(O)C(F)(F)F (centres undefined)	-73.97
COc1ccccc1CC(C)N(C)CCS(C)(=O)=O (centres undefined)	-4.563
CN1CCN(c2ccccc2NC(=O)NCCc2ccc(O)cc2)CC1	-22.54
NC(=O)c1ccc(CN2CCCC(N3CCCCCC3)C2)cc1 (centres undefined)	-140
